Many of the other results were omitted from the sample, so hits are more common in it than they were.
LmPK inhibitor = inhibitors of Leishmania mexicana pyruvate kinase. Potency, µM (titrated, usually from 57.5 µM), without a hit: at the highest dose activity change, negative = inhibition, hits mostly inhibitors. 0.37% of 290,000 active. purified LmPK, Kinase-Glo ATP luminescence, 1 h. AID 1721; also: potency is read from the fitted curve at half-maximal effect; % is scaled to controls: 0 for no effect and ±100 for the full control effect
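qHTS format; LmPK 0.1 nM; substrates PEP 0.5 mM and ADP 0.1 mM. One-hour room-temperature incubation, then coupled luciferase luminescence; 0.5 nM enzyme wells mark activation.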
Tb PYK inh = inhibitors of Trypanosoma brucei pyruvate kinase | TbPYK enzyme, Kinase-Glo Plus ATP luminescence, 45 min | Potency, µM (titrated, usually from 76.8 µM), for inactives: top-dose activity, negative = inhibition, actives largely listed as inhibitors | 0.12% of 410,000 active | AID 624173; also: potency is read from the fitted curve at half-maximal effect; % is scaled to controls: 0 for no effect and ±100 for the full control effect; nearly all actives have a fitted effect of over 50% in size
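Luminescence from Kinase-Glo Plus, added after a 45-minute room-temperature reaction, served as the end-point read-out. The enzyme and substrate were preincubated with compound before ADP (130 uM final) initiated turnover. Concentration-effect curves came from normalized qHTS data.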
Cycloheximide cs = counter-screen for Shiga toxin inhibitors: cycloheximide protein synthesis inhibition; cell reporter, cycloheximide protein synthesis inhibition counterscreen; 12% of 300,000 active; max response, %; in the data active = max response mostly above about 13%, no sharp cut-off; inactive = mostly below about 14%; also: read at 38.3 µM for the half of the compounds with a filed dose; 0% is about no effect
Sm TGR inh = inhibitors of Schistosoma mansoni thioredoxin glutathione reductase; 3% of 360,000 active; purified TGR, DTNB reduction, TNB absorbance 405 nm; Q962Y6; Potency, µM (titrated, usually from 114 µM), for inactives: at the top dose activity change, negative = inhibition, usual class: inhibitors; also: potency is read from the fitted curve at half-maximal effect; % is scaled to controls: 0 for no effect and ±100 for the full control effect; nearly all actives have a fitted effect of over 60% in size
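First, TGR (20 nM dispensed) and NADPH were mixed with compound. Second, a 15 min room-temperature incubation followed. Third, further NADPH and then DTNB were added to start the reaction. Finally, TNB absorbance was monitored kinetically.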
Shiga inhibitor = inhibitors of Shiga toxin in Vero cells; 9.2% of 290,000 active; inhibition, % at 38.7 µM; AID 2315; Vero cells, Shiga toxin protein synthesis inhibition reporter; in the data active = inhibition mostly above about 28%, no sharp cut-off; inactive = mostly below about 43%; also: 0% is about no effect
Giardia FBPA inh = blocks Giardia fructose-bisphosphate aldolase activity | purified Giardia FBPA | Potency, µM (highest dose often 59.6 µM), for inactives: at the top dose activity, negative = inhibition, actives largely listed as inhibitors | AID 2451 | 0.71% of 290,000 active; also: potency is read from the fitted curve at half-maximal effect; % is scaled to controls: 0 for no effect and ±100 for the full control effect; nearly all actives have a fitted effect of over 55% in size
Target sequence (A8B2U2 whole entry, looked up): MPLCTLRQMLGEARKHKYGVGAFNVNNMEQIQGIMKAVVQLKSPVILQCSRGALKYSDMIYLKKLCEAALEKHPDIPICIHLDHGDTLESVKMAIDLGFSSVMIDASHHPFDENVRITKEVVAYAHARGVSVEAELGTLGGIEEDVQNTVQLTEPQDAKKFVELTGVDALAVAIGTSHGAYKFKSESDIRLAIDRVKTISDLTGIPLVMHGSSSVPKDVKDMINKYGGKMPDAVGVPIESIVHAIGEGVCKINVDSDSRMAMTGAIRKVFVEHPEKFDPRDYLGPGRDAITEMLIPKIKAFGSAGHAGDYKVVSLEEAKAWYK
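40 nM FBPA preincubated 10 min at RT with compound (up to 57.5 uM final), then substrate plus GAPDH/TPI/NAD/arsenate coupling and diaphorase/resazurin added. Fluorescence read after 20 min at RT, 525/598 nm.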
The depositor's hits bear a star; [ ] = another dose, or the depositor's remark. Unless noted, calls follow the shape of the dose curve; as a rule, active = well fitted curve in the direction sought with a large enough effect; inconclusive = small, poorly fitted or top-dose-only effect, or another doubt; inactive = no such curve, though single readings can be large; an effect the other way counts as inactive or inconclusive.

Oc1ccc(-c2csc(-c3cccnc3)n2)c(O)c1 was read as LmPK inhibitor -6.7%, Tb PYK inh -8.1%, Cycloheximide cs 34.7*, Sm TGR inh -2.1%, Shiga inhibitor 111.2* and Giardia FBPA inh -0.6%.
`COc1ccc(S(=O)(=O)N[C@@H](C)C(=O)OCC(=O)Nc2cc3oc4ccccc4c3cc2OC)cc1` gave LmPK inhibitor 1.0%, Tb PYK inh -5.3%, Cycloheximide cs 14.9*, Sm TGR inh 0.5%, Shiga inhibitor 102.7* and Giardia FBPA inh -7.5%.
For COc1ccc(C(=O)CN2Cc3ccccc3C2=N)cc1 the results were LmPK inhibitor -6.7%, Tb PYK inh -1.7%, Cycloheximide cs 29.9*, Sm TGR inh 8.3%, Shiga inhibitor 88.2* and Giardia FBPA inh -6.0%.
Screening O=c1c(-c2ccc(F)cc2)coc2cc(O)ccc12 returned LmPK inhibitor inconclusive, Tb PYK inh 2.8%, Cycloheximide cs 31.7*, Sm TGR inh 1.9%, Shiga inhibitor 113.6* and Giardia FBPA inh -0.4%.
For COc1ccc(CNc2nc(-c3ccco3)nn2C(=O)c2ccccc2C)cc1 the results were Tb PYK inh 2.0% and Sm TGR inh -0.4%.
`Cc1ccc2c(c1)c1c(c(=O)n(-c3ccccc3C)c(=O)n1Cc1cccc(F)c1)n2C` gave Tb PYK inh 4.0% and Sm TGR inh -0.4%.
For CCn1c2ccc(C)cc2c2nc3cc(C(=O)O)ccc3nc21 the results were LmPK inhibitor -10.5%, Tb PYK inh -11.1%, Cycloheximide cs 43.6*, Sm TGR inh -0.9%, Shiga inhibitor 61.4* and Giardia FBPA inh -12.9%.
COc1ccc(Cl)cc1NC(=O)CN1C(=O)COc2ccc(S(=O)(=O)NC3CCCC3)cc21 was read as Tb PYK inh 2.7% and Sm TGR inh -4.6%.
Screening CCn1c2ccc(Cl)cc2c2nc3ccccc3nc21 returned LmPK inhibitor 1.1%, Tb PYK inh -9.5%, Cycloheximide cs -2.5, Sm TGR inh 28.2µM*, Shiga inhibitor -13.1 and Giardia FBPA inh -8.4%.
Screening Cc1cccc(-c2noc(-c3cc(C(C)C)[nH]n3)n2)c1 returned Tb PYK inh 5.1% and Sm TGR inh 18.1%.
CCCCn1nc(NC(=O)c2cccc(Cl)c2)c2cc3ccc(C)cc3nc21 was read as Tb PYK inh 0.1% and Sm TGR inh 2.2%.
For COc1ccc(CCNC(=O)C(=O)Nc2ccccc2F)cc1 the results were Tb PYK inh -2.7% and Sm TGR inh inconclusive.
C[C@@H](c1ccccc1)N1C(=O)[C@H]2[C@H]3[C@H](O)[C@H](O)C/C(=N/NC(=O)OCc4ccccc4)[C@@H]3CC[C@@H]2C1=O was read as Giardia FBPA inh -1.6%[12.9 µM].
COc1ccc(NC(=O)C2=Cc3cccc(OC)c3OC2)cc1 was read as LmPK inhibitor -13.7%, Tb PYK inh 2.2%, Cycloheximide cs 31.1*, Shiga inhibitor 59.8* and Giardia FBPA inh -24.1%.
`Clc1ccc(Cn2nnc(-c3ccccc3)n2)cc1` gave LmPK inhibitor 0.9%, Tb PYK inh 0.8%, Cycloheximide cs 28.4*, Sm TGR inh -14.8%, Shiga inhibitor 57.4* and Giardia FBPA inh 1.7%.
Screening COc1cccc(NC(=O)CSc2ccccn2)c1 returned LmPK inhibitor -3.1%, Tb PYK inh -22.4%, Cycloheximide cs 61.5*, Sm TGR inh 2.1%, Shiga inhibitor 69.5* and Giardia FBPA inh -1.6%.
Screening CC(C)(C)c1nnc(NC(=O)c2ccc(Cl)nc2)s1 returned LmPK inhibitor 8.6%, Tb PYK inh 4.7%, Cycloheximide cs 2.5, Sm TGR inh 31.9%, Shiga inhibitor -2.4 and Giardia FBPA inh 5µM*.

Screens as filed in PubChem BioAssay.
